Results: PubChem BioAssay AID1508625 (Wald Lab, School of Medicine, Case Western Reserve …, 2021)

Test: small molecules boosting NK-mediated OVCAR3 lysis – imaging, primary NK cells, calcein-AM imaging, primary screen (AID 1508625);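 note: compound given to NK cells 16 h before adding targets at 1.5 to 1 ratio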;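 for z-score: more negative robust z means stronger NK killing of tumor cells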
Conditions: OVCAR3 lysis by primary NK cells, at 5 µM; z-score: measured here: robust Z-score, single-point normalisation

Row | Compound | corrected activity, negative = more killing [%] | z-score
1 | Cc1ccc(Cl)cc1N1C(=O)CN(Cc2cccs2)C1=S | -2.1 | -0.567
2 | Cc1ccc(-n2c(O)c(C=C3C=Nc4ccccc43)sc2=O)cc1 | -3.36 | -1.74
3 | CC(C)NC(=O)CCNC(=O)Cn1cnc2sc3c(c2c1=O)CCCC3 | -6.97 | -2.22
4 | Cc1ccccc1C(=NS(=O)(=O)c1ccc(Br)cc1)Nc1ccccc1 | -3.32 | -1.18
5 | O=C(CNc1ccc(Br)cc1)c1ccccc1 | -3.77 | -1.4
6 | CC(C)C(NC(=O)c1ccccc1)C(=O)NC1=NCCS1 (centres undefined) | -2 | -0.869
7 | COc1ccc2c(c1OC)C(=O)OC2CC(=O)c1ccc(C)cc1 (centres undefined) | -8.12 | -1.71
8 | O=C(Oc1ccc(C(=S)N2CCCCC2)cc1)c1ccccc1 | -2.77 | -0.857
9 | CCc1cc(=O)oc2c(C)c(OCC(=O)c3cccc(OC)c3)ccc12 | -4.48 | -1.67
10 | O=C(O)c1cccc(N2C(=O)c3ccc(C(=O)c4ccc5c(c4)C(=O)N(c4cccc(C(=O)O)c4)C5=O)cc3C2=O)c1 | -1.17 | -0.363
11 | O=C(Nc1nc(-c2ccc([N+](=O)[O-])cc2)cs1)c1ccccc1F | -1.2 | -0.252
12 | COc1ccc(-c2cc(C(=O)NN=Cc3ccncc3)[nH]n2)cc1 | 2.36 | 1.03
13 | O=C(O)C1CSC(c2cccs2)=N1 (centres undefined) | -4.41 | -1.19
14 | O=C(O)CN1C(=O)c2cccc3c(Br)ccc1c23 | -4.58 | -2.46
15 | Cc1c(C(=O)NCCc2ccccc2)oc2ccc(S(=O)(=O)N3CCCC3)cc12 | -4.9 | -1.22
16 | Cc1ccc(C(=O)Nc2cccc(C(=O)O)c2)cc1S(=O)(=O)Nc1ccc(Br)cc1 | -15 | -3.16
17 | CCCCOC(=O)c1ccc2c(c1)C(=O)N(c1cccc(Cl)c1)C2=O | -8.14 | -2.52
18 | Cc1ccccc1CSC1=NCCN1C(=O)c1ccc(OC(C)C)cc1 | -4.64 | -1.14
19 | Cc1cc(C)cc(NC(=O)c2cc(S(=O)(=O)NC3CCCCC3)ccc2F)c1 | -5.25 | -1.42
20 | CCOc1ccc(-n2c(SCC(=O)Nc3ccc(C)cc3)nc3c([nH]c4ccccc43)c2=O)cc1 | -5.11 | -1.27
21 | Cc1ccc(N2CCN(c3ccc(N4C(=O)C5CCCCC5C4=O)cc3[N+](=O)[O-])CC2C)cc1 (centres undefined) | -4.67 | -1.7

Row | Compound | corrected activity, negative = more killing [%] | z-score
22 | N[n+]1cnn(CC(=O)c2ccccc2)c1 | -7.75 | -2.46
23 | O=C(NC1CCCCCC1)c1coc(=O)c2ccccc12 | -2.46 | -0.781
24 | COc1ccc(C2=NN(c3nc(-c4ccc(OC)c(F)c4)cs3)C(c3ccco3)C2)cc1 (centres undefined) | -2.68 | -1.01
25 | CC(=O)SCCC(=O)N1C(C)CCCC1C(=O)O (centres undefined) | -3.02 | -1.19
26 | COc1cc(OC)c(CNc2ccc(F)cc2C)cc1Br | -7.05 | -2.24
27 | COC(=O)C1C(=O)C2=C(CC1C)NC(C)=C(C(=O)OC1CCCC1)C2c1ccccc1OC(C)C (centres undefined) | -2.11 | -0.524
28 | Cc1cccc(C)c1NC(=O)c1sc2[nH]c(=O)c(C(=O)O)cc2c1N | -3.74 | -0.931
29 | Cc1sc2nc(SCC(=O)Nc3ccc(N(C)C)cc3)[nH]c(=O)c2c1C | -4.5 | -2.5
30 | Cc1ccc(C)c(NC(=O)c2ccc(-c3ccccc3)cc2)c1 | -4.26 | -1.81
31 | Cc1ccc(OCCCCNC2CCCCC2)c(C)c1 | 4.21 | 2.34
32 | CCOC(=O)c1c(NC(=O)c2ccc(C(=O)c3ccccc3)cc2)sc2c1CCCC2 | -3.96 | -0.836
33 | O=C(Nc1ccc(Oc2ccccc2)cc1)c1nn(-c2ccc(Cl)cc2)c(=O)c2ccccc12 | -3.15 | -1.69
34 | O=C1NC(=S)N(c2ccc(Cl)cc2)C(=O)C1=Cc1cc(Br)ccc1O | -3.58 | -1.85
35 | COC(=O)c1ccc(CN2CCN3CCCC3C2C)cc1 (centres undefined) | -3.15 | -1.38
36 | COc1ccc(C(=O)N2N=C(C(C)C)CC2(O)C(F)(F)F)cc1OC (centres undefined) | -4.89 | -1.46
37 | COc1ccc(C)cc1NC(=O)c1cc(S(=O)(=O)NC2CCCCC2C)ccc1F (centres undefined) | -0.89 | -0.24
38 | C#CCOc1ccc2c(c1)c(C(C)=O)c(C)n2-c1ccc(OCC)cc1 | -1.52 | -0.66
39 | O=C1CC(c2ccc(Cl)cc2)CC2=C1C(c1cccc(F)c1)Nc1ccccc1N2 (centres undefined) | -9.53 | -2.95
40 | O=C(NCc1ccccc1)c1ccc2c(=O)n(-c3cc(C(F)(F)F)ccc3Cl)c(=S)[nH]c2c1 | -5.46 | -1.74
41 | CCCOc1ccc(C(=O)Nc2ccc3oc(-c4ccccc4)nc3c2)cc1 | -3.03 | -1.07
42 | COc1ccc(Cl)cc1NC(=O)CSc1nc2c([nH]c3ccccc32)c(=O)n1C | -2.37 | -0.59
